# Measurements reported in PMC7862700, “An all-to-all approach to the identification of sequence-specific readers for epigenetic DNA modifications on cytosine”.
# How the values were obtained:
# Assay in all cases: DAPPL (digital affinity profiling via proximity ligation, sequencing); 10 mM Tris-HCl pH 7.5, 50 mM NaCl, 1 mM DTT, 4% glycerol, room temperature, 30 min; GST-TFs on glutathione beads, 16-mer random dsDNA library, 0.1% formaldehyde crosslink after washing; high values mean tight binding
# [1] = target: T1, FEV (Homo sapiens, UniProt Q99581 1-238); settings: protein: recombinant; tags: N-terminal GST; dsDNA, one strand shown
# T1 sequence: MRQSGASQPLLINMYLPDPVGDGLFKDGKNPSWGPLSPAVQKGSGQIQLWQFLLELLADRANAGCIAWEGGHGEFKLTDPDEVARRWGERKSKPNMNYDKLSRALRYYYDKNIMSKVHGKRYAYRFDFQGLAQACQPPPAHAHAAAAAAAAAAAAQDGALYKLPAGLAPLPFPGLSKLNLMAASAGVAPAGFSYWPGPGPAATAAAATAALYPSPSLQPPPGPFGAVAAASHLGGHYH
# Procedure, shortened: (§1)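 A tag-only sample was pooled with DNA-barcoded human transcription factors that had been expressed in yeast as GST fusions and captured on glutathione beads. The pools were incubated for 30 min at room temperature with 200 nmole of a random double-stranded 16-mer DNA library in Tris/NaCl/DTT/glycerol buffer, then washed, crosslinked with 0.1% formaldehyde, proximity-ligated (BsaI/T4 ligase, 1 h, 37 °C), PCR-amplified and sequenced on an Illumina NextSeq500. Binding signal is each hexamer's read frequency for a factor divided by its frequency for the tag-only sample.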
# [2] = target: ETV5 (Homo sapiens, UniProt P41161 1-510); settings: protein: recombinant; tags: N-terminal GST; dsDNA, one strand shown
# Sequence of ETV5 (P41161 whole entry): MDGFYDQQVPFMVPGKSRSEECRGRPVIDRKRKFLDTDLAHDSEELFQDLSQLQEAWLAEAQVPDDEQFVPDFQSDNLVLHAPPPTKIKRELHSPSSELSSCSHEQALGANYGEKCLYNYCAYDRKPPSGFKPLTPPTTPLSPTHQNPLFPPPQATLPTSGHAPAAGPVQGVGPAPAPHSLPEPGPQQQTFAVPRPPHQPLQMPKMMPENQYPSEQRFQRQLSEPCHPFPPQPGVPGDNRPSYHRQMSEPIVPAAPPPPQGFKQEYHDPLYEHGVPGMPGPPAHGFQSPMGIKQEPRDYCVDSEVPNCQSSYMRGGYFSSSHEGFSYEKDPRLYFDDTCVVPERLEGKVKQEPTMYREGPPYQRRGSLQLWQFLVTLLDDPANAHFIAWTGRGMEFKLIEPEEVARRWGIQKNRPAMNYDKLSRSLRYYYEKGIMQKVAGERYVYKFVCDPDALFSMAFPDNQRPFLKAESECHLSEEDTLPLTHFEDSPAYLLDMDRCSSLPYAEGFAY
# Procedure, shortened: as §1
# [3] = target: HSF1 (Homo sapiens, UniProt Q00613 1-529); settings: protein: recombinant; tags: N-terminal GST; chain copies: 3; dsDNA, one strand shown
# Sequence of HSF1 (Q00613 whole entry): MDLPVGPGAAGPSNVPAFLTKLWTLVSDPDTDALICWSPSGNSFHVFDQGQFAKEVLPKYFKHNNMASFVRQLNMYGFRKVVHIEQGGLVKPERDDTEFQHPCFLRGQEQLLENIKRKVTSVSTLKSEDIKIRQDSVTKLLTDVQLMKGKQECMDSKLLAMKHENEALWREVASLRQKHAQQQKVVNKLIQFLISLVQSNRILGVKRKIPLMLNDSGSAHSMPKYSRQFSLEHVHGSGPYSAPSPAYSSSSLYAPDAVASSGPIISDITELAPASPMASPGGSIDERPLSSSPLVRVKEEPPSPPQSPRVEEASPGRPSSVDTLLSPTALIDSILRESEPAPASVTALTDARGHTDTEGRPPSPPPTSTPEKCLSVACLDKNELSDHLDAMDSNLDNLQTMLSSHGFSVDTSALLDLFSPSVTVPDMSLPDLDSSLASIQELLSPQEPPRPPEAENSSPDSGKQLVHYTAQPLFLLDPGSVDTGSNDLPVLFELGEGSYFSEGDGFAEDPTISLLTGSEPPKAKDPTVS
# Procedure, shortened: as §1
# [4] = target: T2, SPIC (Homo sapiens, UniProt Q8N5J4 1-248); settings: protein: recombinant; tags: N-terminal GST; dsDNA, one strand shown
# T2 sequence: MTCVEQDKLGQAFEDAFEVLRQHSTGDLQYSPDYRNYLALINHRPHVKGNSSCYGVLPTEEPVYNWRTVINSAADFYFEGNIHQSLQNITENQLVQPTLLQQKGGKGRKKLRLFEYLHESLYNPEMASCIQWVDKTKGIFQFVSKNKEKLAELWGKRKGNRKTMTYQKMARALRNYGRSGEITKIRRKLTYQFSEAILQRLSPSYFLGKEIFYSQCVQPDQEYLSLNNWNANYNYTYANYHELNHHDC
# Procedure, shortened: as §1
# [5] = target: ELF4 (Homo sapiens, UniProt Q99607 1-663); settings: protein: recombinant; tags: N-terminal GST; dsDNA, one strand shown
# Sequence of ELF4 (Q99607 whole entry): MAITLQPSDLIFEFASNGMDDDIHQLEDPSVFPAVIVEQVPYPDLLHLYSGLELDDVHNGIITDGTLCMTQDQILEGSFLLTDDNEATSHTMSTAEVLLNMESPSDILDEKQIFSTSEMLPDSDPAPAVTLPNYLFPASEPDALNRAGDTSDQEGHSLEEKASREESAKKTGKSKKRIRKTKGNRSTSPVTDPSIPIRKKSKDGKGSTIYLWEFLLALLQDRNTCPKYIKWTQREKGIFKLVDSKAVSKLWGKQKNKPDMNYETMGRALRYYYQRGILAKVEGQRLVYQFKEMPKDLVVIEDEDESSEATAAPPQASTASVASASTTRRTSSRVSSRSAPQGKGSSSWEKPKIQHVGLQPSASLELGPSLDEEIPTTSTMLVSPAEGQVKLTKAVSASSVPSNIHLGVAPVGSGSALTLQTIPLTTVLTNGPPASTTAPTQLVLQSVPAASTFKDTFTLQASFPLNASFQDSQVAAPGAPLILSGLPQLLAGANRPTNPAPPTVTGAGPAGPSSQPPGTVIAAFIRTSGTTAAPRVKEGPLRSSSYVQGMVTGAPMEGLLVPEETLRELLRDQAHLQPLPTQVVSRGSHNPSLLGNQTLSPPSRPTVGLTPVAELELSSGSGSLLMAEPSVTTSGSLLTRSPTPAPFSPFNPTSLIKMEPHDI
# Procedure, shortened: as §1
# [6] = target: T3, ELK4 (Homo sapiens, UniProt P28324-2 1-405); settings: protein: recombinant; tags: N-terminal GST; dsDNA, one strand shown
# T3 sequence: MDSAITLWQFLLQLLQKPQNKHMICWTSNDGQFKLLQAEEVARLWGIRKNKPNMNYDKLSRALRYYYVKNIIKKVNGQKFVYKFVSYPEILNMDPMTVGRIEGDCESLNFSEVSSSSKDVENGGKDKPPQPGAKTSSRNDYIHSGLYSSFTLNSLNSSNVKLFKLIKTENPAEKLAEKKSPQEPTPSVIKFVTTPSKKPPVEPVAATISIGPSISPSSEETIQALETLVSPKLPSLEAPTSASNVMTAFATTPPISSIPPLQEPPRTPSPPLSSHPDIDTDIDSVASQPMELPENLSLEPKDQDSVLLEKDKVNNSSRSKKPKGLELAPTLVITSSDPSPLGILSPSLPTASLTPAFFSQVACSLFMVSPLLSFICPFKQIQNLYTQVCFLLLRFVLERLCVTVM
# Procedure, shortened: as §1
# [7] = target: T4, ETV2 (Homo sapiens, UniProt O00321 1-342); settings: protein: recombinant; tags: N-terminal GST; dsDNA, one strand shown
# T4 sequence: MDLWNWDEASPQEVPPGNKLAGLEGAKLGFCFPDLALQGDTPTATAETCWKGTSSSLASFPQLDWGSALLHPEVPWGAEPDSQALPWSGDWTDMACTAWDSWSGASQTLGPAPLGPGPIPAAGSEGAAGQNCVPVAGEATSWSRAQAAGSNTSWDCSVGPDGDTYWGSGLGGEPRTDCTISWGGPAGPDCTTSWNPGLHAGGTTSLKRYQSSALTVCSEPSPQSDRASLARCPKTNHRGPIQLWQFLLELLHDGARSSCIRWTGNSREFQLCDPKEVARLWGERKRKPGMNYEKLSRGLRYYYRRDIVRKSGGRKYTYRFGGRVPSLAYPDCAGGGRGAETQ
# Procedure, shortened: as §1
# [8] = target: T5, ELF3 (Homo sapiens, UniProt P78545 1-371); settings: protein: recombinant; tags: N-terminal GST; dsDNA, one strand shown
# T5 sequence: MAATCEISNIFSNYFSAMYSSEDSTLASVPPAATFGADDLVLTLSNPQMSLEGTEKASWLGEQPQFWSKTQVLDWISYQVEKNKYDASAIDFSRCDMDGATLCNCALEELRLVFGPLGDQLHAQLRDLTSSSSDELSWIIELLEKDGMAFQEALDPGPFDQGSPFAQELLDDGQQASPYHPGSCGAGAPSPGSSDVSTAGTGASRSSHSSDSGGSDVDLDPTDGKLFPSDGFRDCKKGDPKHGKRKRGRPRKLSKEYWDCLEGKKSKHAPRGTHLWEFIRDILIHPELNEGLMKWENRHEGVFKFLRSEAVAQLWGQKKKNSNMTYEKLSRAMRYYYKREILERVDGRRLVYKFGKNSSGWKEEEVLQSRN
# Procedure, shortened: as §1
# [9] = target: CRX (Homo sapiens, UniProt O43186 1-299); settings: protein: recombinant; tags: N-terminal GST; dsDNA, one strand shown
# Sequence of CRX (O43186 whole entry): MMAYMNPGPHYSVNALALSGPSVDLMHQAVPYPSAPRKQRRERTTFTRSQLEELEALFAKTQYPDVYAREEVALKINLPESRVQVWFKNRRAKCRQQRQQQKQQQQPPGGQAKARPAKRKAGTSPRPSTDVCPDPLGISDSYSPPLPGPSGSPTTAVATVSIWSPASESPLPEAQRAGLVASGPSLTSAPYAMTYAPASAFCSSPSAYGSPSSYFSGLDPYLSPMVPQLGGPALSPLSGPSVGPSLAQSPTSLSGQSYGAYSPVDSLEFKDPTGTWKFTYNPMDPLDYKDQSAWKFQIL
# Procedure, shortened: as §1
# [10] = target: ETV1 (Homo sapiens, UniProt P50549 1-477); settings: protein: recombinant; tags: N-terminal GST; dsDNA, one strand shown
# Sequence of ETV1 (P50549 whole entry): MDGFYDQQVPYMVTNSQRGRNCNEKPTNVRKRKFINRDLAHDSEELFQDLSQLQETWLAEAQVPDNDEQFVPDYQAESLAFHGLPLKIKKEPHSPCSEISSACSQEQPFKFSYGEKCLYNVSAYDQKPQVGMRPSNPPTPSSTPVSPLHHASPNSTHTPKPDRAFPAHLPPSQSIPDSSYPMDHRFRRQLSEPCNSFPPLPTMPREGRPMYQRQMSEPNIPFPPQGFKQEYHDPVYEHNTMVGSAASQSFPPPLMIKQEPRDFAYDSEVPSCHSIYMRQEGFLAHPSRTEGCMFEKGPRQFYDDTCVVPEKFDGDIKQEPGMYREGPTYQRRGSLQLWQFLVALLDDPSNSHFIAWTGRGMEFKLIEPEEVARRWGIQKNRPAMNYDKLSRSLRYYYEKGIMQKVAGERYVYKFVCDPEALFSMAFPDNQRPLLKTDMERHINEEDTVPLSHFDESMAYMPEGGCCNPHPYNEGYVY
# Procedure, shortened: as §1
# [11] = target: T6, ERF (Homo sapiens, UniProt P50548 1-548); settings: protein: recombinant; tags: N-terminal GST; dsDNA, one strand shown
# T6 sequence: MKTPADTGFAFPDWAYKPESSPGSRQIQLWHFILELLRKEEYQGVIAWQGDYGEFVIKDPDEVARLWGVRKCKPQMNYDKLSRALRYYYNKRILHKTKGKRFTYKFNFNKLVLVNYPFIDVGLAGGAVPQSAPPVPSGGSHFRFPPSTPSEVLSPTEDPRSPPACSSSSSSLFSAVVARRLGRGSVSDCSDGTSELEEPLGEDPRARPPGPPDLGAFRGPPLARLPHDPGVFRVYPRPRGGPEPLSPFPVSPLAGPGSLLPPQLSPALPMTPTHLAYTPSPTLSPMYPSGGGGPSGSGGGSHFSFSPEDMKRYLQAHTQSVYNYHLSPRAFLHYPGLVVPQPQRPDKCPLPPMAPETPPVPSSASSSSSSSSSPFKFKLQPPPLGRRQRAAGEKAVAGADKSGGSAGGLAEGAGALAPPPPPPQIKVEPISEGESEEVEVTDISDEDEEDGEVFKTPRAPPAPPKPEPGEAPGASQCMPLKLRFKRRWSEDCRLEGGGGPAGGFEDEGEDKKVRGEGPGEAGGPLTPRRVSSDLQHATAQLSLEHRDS
# Procedure, shortened: as §1
# [12] = target: T7, ETV3L (Homo sapiens, UniProt Q6ZN32 1-361); settings: protein: recombinant; tags: N-terminal GST; dsDNA, one strand shown
# T7 sequence: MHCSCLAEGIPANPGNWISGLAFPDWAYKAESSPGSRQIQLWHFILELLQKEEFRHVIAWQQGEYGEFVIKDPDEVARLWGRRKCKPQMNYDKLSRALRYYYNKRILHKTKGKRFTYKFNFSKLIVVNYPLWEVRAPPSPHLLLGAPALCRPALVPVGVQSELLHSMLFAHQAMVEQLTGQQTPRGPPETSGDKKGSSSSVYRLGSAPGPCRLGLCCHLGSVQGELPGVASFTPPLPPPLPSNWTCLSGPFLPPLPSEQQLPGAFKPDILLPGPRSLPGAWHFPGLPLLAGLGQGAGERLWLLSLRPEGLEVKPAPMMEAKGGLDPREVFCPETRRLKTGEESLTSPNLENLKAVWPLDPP
# Procedure, shortened: as §1
# [13] = target: T8, ETS2 (Homo sapiens, UniProt P15036 1-469); settings: protein: recombinant; tags: N-terminal GST; dsDNA, one strand shown
# T8 sequence: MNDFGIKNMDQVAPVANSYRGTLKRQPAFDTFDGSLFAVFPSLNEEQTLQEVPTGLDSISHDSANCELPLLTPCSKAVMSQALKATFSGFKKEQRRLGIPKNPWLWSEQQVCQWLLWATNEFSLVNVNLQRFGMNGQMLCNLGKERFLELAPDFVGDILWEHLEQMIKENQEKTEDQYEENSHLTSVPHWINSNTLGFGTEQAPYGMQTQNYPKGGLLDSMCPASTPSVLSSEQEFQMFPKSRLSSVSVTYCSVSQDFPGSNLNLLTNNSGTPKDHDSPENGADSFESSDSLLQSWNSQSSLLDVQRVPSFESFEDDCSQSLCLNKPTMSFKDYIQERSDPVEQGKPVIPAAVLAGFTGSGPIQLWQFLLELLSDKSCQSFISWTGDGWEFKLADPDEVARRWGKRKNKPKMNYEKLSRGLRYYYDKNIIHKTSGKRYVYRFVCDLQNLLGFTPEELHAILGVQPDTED
# Procedure, shortened: as §1
# [14] = target: T9, SPDEF (Homo sapiens, UniProt O95238 1-335); settings: protein: recombinant; tags: N-terminal GST; dsDNA, one strand shown
# T9 sequence: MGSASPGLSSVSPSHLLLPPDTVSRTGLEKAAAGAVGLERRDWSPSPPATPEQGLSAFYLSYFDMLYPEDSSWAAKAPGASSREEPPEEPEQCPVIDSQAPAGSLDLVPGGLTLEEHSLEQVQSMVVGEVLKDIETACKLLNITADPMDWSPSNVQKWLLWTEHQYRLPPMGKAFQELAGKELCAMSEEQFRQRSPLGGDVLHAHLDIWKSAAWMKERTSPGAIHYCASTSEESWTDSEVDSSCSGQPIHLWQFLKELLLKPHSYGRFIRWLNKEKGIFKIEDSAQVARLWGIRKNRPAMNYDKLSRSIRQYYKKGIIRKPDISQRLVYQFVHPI
# Procedure, shortened: as §1
# [15] = target: T10, ETV7 (Homo sapiens, UniProt Q9Y603 1-341); settings: protein: recombinant; tags: N-terminal GST; dsDNA, one strand shown
# T10 sequence: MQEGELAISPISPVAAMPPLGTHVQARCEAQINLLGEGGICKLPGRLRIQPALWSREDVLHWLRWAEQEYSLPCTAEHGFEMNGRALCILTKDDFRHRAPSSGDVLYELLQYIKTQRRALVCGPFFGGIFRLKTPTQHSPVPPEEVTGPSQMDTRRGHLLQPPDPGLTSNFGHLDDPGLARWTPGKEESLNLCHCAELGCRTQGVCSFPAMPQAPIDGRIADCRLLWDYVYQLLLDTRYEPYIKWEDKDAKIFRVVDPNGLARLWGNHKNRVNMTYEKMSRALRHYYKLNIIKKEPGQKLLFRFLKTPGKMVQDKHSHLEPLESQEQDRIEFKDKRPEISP
# Procedure, shortened: as §1
# [16] = target: T11, ELF5 (Homo sapiens, UniProt Q9UKW6-2 1-255); settings: protein: recombinant; tags: N-terminal GST; dsDNA, one strand shown
# T11 sequence: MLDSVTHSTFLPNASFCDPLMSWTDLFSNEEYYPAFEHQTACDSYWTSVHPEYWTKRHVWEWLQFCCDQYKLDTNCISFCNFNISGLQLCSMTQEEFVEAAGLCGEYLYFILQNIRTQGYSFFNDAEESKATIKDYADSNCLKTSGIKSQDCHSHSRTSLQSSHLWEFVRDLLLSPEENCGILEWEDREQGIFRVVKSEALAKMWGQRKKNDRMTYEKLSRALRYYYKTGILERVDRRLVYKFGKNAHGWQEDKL
# Procedure, shortened: as §1
# [17] = target: T12, ETV3 (Homo sapiens, UniProt P41162-2 1-143); settings: protein: recombinant; tags: N-terminal GST; dsDNA, one strand shown
# T12 sequence: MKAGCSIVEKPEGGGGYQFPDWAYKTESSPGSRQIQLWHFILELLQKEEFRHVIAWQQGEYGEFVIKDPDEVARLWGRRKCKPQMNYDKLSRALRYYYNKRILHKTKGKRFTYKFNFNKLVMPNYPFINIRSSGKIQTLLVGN
# Procedure, shortened: as §1
# [18] = target: ETV6 (Homo sapiens, UniProt P41212 1-452); settings: protein: recombinant; tags: N-terminal GST; dsDNA, one strand shown
# Sequence of ETV6 (P41212 whole entry): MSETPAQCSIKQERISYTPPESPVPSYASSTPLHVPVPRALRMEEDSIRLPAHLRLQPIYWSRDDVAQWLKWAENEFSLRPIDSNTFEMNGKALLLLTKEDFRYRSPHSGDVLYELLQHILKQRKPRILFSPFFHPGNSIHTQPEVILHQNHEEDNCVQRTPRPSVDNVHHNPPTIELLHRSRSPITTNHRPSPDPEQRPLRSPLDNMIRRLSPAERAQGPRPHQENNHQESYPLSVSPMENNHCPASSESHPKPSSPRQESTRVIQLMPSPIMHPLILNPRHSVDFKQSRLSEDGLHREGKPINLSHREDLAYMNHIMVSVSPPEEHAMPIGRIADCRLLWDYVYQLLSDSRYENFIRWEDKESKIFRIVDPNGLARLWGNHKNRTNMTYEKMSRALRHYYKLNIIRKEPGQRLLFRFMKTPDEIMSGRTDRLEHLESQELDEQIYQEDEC
# Procedure, shortened: as §1
sequence,measurement,setting,value
CATTCG,binding signal,[1],"1.17 fold enrichment (6-mer frequency, TF over GST control)"
same,binding signal,[2],"1.09 fold enrichment (6-mer frequency, TF over GST control)"
same,binding signal,[3],"1.64 fold enrichment (6-mer frequency, TF over GST control)"
same,binding signal,[4],"1.3 fold enrichment (6-mer frequency, TF over GST control)"
same,binding signal,[5],"1.18 fold enrichment (6-mer frequency, TF over GST control)"
same,binding signal,[6],"1.05 fold enrichment (6-mer frequency, TF over GST control)"
same,binding signal,[7],"1.22 fold enrichment (6-mer frequency, TF over GST control)"
same,binding signal,[8],"1.25 fold enrichment (6-mer frequency, TF over GST control)"
same,binding signal,[9],"1.14 fold enrichment (6-mer frequency, TF over GST control)"
same,binding signal,[10],"1.16 fold enrichment (6-mer frequency, TF over GST control)"
same,binding signal,[11],"1.21 fold enrichment (6-mer frequency, TF over GST control)"
same,binding signal,[12],"1.17 fold enrichment (6-mer frequency, TF over GST control)"
same,binding signal,[13],"1.17 fold enrichment (6-mer frequency, TF over GST control)"
same,binding signal,[14],"1.15 fold enrichment (6-mer frequency, TF over GST control)"
same,binding signal,[15],"1.18 fold enrichment (6-mer frequency, TF over GST control)"
same,binding signal,[16],"1.13 fold enrichment (6-mer frequency, TF over GST control)"
same,binding signal,[17],"1.27 fold enrichment (6-mer frequency, TF over GST control)"
same,binding signal,[18],"1.27 fold enrichment (6-mer frequency, TF over GST control)"
